In PubChem BioAssay AID931 (National Center for Advancing Translational Sciences (NCATS), 2007):
Results filed as inconclusive are left out. Calls of active or inactive are those of the source. The call rests on the fitted dose curve; in most records, active means well fitted cell-killing curve with a large enough effect; inconclusive means small, poorly fitted or top-dose-only effect; inactive means flat fitted curve, though single readings scatter.

experiment: Confirmation and Secondary Assay for Modulators of Hemoglobin Beta Chain Splicing at IVS2 654 locus: Cytotoxicity; conditions: HBB IVS2-654 splicing reporter cells
From the text: NIH Chemical Genomics Center [NCGC]
NIH Molecular Libraries Screening Centers Network [MLSCN]
PI Name: Dr. Ryszard Kole
Modulation of Alternative Splicing as Therapy
Abnormal splicing is associated with a number of diseases, including cancer and genetic diseases such as cystic fibrosis, muscular dystrophy and beta-thalassemia. Alteration of disease associated splicing patterns provides a promising target for treatment. […] Mutations in the second intron of the b-globin gene at positions 654 or 705 are clinically relevant and cause mis-splicing which results in an out of frame gene product.
Examination of toxicity of select compounds in EGFP-654 HeLa Cells
HeLa cell lines were stably transfected with a construct in which the EGFP (enhanced green fluorescent protein) cDNA was interrupted by the second intron of the beta-globin gene (IVS2-654). The ISV2 intron contains mutations which cause mis-splicing of EGFP and premature termination of EGFP which results in a nonfluorescent protein product. […] Expression of the transgene was driven by the CMV promoter. Compounds, and related structures identified in the primary screen as potential splicing modulation were examined for their effects on cell toxicity in this follow up assay .
NCGC Assay Protocol Summary:
Toxicity Screening. Freshly thawed HeLa EGFP-654 cells were seeded in 5 ul of optimem media (Invitrogen) containing 2 % fetal calf serum (Hyclone) and 1x penicillin/streptomycin (Invitrogen) at a concentration of 500 cells per well in 1536-well plates. Cells were incubated overnight at 37C in 5% CO2. The next day, cells were treated with DMSO, 500 nM antisense ISV2 654 PNA control oligo, or library compound and allowed to grow at 37C in 5% CO2 for 2 days. Cells were treated with 5 ul/well of freshly prepared ATPlite (Perkin Elmer) and cells were allowed to lyse at room temperature for 5 minutes. Luminescence was captured on an Viewlux CCD imager (Perkin Elmer) using a 15 second integration time and cell death was measured by comparing compound treatments to DMSO treatment (no cell death). […]

SMILES | Potency
[Cl-].[Cl-].[Hg+2] | 0.398 µM (active)
O=c1[nH]cc(F)c(=O)[nH]1 | 12.6 µM (active)
CC(=O)[O][Hg][c]1ccccc1 | 12.6 µM (active)
